For orientation: inhibition means the drop in the measured response relative to a control, in per cent.

Structures are written as SMILES. Out of some 300,000 compounds screened, about 3,200 (1.1%) were called active. Cut-off read from the data, not from the text of the source: active = inhibition above about 75%; inconclusive = no clear call, values can overlap the other calls; inactive = below that; tested in HMLE shEcad cells. What follows is part of a selection rich in actives, with near analogues and random picks from the rest.

We go through 26 molecules from PubChem BioAssay AID2717 (Broad Institute, 2010).

This test can be described thus: growth suppression of cancer stem-like cells – cell-based, luminescence, primary screen (AID 2717). The note with it: cancer stem cell-like cells viability, at 7.5 µM, hits give high values.
As to `CC(C)NC(=O)Nc1cccc2c1O[C@H](CN(C)S(=O)(=O)c1cccs1)[C@@H](C)CN([C@H](C)CO)C2=O`, the inhibition is -18% (inactive). Turning to `O=C1C=C(c2ccc(Cl)cc2)C(=O)N1Nc1ccccc1`, the inhibition is 107% (active).

`O=C(CCNC(=O)c1ccccc1Cl)NN=Cc1ccco1`: the inhibition was -8.03% (inactive). Regarding `Cc1c(C(=O)Nc2cccc(S(=O)(=O)N3CCOCC3)c2)oc2ccccc12`, the inhibition is -11% (inactive). Regarding `COc1ccccc1-c1sc2ccccc2c1-c1ccc(Br)nc1`, the inhibition is 31.6% (inactive). On to `C/C=C/c1ccc(OCC(=O)NNC(=O)CN(C)S(=O)(=O)c2ccc(C)cc2)c(OC)c1`, for which the inhibition is -2.93% (inactive). Turning to `O=S(=O)(Nc1ncnc2sccc12)c1cccc(F)c1`, the inhibition is -7.13% (inactive). Turning to `Cc1ccc(NC(=O)c2cccc(S(=O)(=O)N3CCCc4ccccc43)c2)nc1`, the inhibition was 0.233% (inactive). Next, `COc1cccc2sc3cc(NCC[C@@H]4CCCN4C)ccc3c(=O)c12`: 6.75% (inactive); `O=C(c1cnccn1)N1CCN(S(=O)(=O)c2cccc(Cl)c2)CC1`: -17.3% (inactive); `O=C(CSc1nccn1-c1cccc(F)c1)NC1CCCC1`: -0.605% (inactive).

As to `Cc1noc(C)c1NC(=O)Nc1ccc2c(c1)C(=O)N([C@H](C)CO)C[C@H](C)[C@@H](CN(C)S(=O)(=O)c1cn(C)cn1)O2`, the inhibition is -15.6% (inactive).

As to `CC/C(=N\NC(=S)NC(C)C)c1ccc(OC(F)F)cc1`, the inhibition is 2.7% (inactive).

`COC(=O)c1ccc(/C=C/c2c(-c3ccc(OC)cc3)sc3ccccc23)cc1`: the inhibition is 120% (active). As to `CC(=O)c1c(C)[nH]c(C(=O)COC(=O)c2cccs2)c1C`, the inhibition was -12.4% (inactive). The figure for `COc1cc(/C=N/O)cc(Br)c1OS(=O)(=O)c1ccc(C)cc1` is -11.5% (inactive); for `COc1ccc(NS(=O)(=O)c2ccc(NC(=S)NC(=O)/C=C/c3ccc(C)cc3)cc2)nn1` it is 9.35% (inactive); for `Cc1cccc(N2CCN(C(=O)c3cccc(N4C(=O)C5C6C=CC(C6)C5C4=O)c3)CC2)c1C` (stereo unspecified) it is 26.5% (inactive). Consider `Cc1cccc(N2CCN(C(=O)COCc3cc(-c4ccc5c(c4)OCO5)on3)CC2)c1C`, for which the inhibition was 121% (active).

As to `O=C(CN1CCN(c2ccc(F)cc2)CC1)Nc1ccccc1`, the inhibition is -1.5% (inactive). Next, `Cc1ccc(N2C(=O)N3[C@@H]4c5ccccc5OC[C@@H]4[C@@H](c4ccccc4)[C@@]3(C)C2=O)cc1`: -10% (inactive); `O=C1COc2ccc(C(=O)COC(=O)CCOc3ccccc3)cc2N1`: 0.0702% (inactive); `CCCC(=O)Nc1nc2ccc(NC(=O)c3c(F)c(F)c(OC)c(F)c3F)cc2s1`: 92% (active). In the case of `CCN(CC)CC(=O)c1c[nH]c2ccc(OC)cc12`, the inhibition is 3.22% (inactive).

Take `Cc1cccc(NC(=O)c2nc(S(=O)(=O)Cc3ccccc3)ncc2Cl)c1`: the inhibition was 109% (active). The figure for `CCOCCn1c(-c2ccccc2)nc2ccccc21` is -0.165% (inactive).
